Cav32 inh = blocks human Cav3.2 T-type calcium channel | actives 4% (n = 100,000) | Cav3.2-expressing cells, Fluo-4 calcium fluorescence FDSS; active compounds read low | AID 449739 | O95180 | B-score at 10 µM;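 active means single-dose well whose peak fluorescence ratio is a statistical outlier from its plate by either plate-standardised score or position-corrected B-score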
PTK2B oligo ant = Pyk2 (human) oligomerization antagonism | Q293 cells, Pyk2 FERM NanoBiT luminescence; active compounds read low | actives 0.83% (n = 99,000) | z-score (the deposit names both 25 µM and 10 µM) | AID 1347419;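 active means Z-score of -3 or lower, scaled per plate to the spread of control and sample wells; inactive means z-score above -3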;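 further: negative z-score means lost luminescence so less FERM oligomerization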
M1 ag = activates the M1 muscarinic receptor; CHO-M1 cells, Fluo-4 calcium fluorescence, agonist mode; active compounds read high; AID 626; actives 3% (n = 64,000); B-score at 10 µM;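 active means fluorescence rise, raw or as B-score row- and column-corrected plate score, outside the 99.7% band of its plate's samples, either direction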
M1 antagonist = blocks the rat M1 muscarinic receptor response to acetylcholine; CHO-M1 cells, Fluo-4 calcium, ACh EC80 antagonist mode; active compounds read low; B-score at 10 µM; actives 3.4% (n = 64,000); AID 628;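 active means calcium fluorescence response, raw or row-and-column corrected B-score, differing from the plate sample mean either way at a set confidence level, mostly lower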
M1 agonist conf = confirmation of rat M1 muscarinic receptor agonists; shares compounds with M1 ag; AID 1488; actives 19% (n = 1,700); CHO-M1 cells, Fluo-4 calcium fluorescence, agonist mode; actives lie on both sides; fluorescence change (max-min) at 10 µM;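 active means fluorescence change differs from the solvent-only DMSO control mean at a set confidence level in both duplicate runs; inconclusive means differs from solvent-only control mean in just one of two runs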;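 further: an EC20 dose of acetylcholine follows compound addition during the same imaging run; raw fluorescence intensity difference in instrument units with no normalization to controls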
M4 ag counter = counter-screen for M1 agonists: activity at rat M4 receptor; shares compounds with M1 ag; CHO M4/Gqi5 cells, Fluo-4 calcium fluorescence, agonist mode; actives lie on both sides; fluorescence change (max-min) at 10 µM; actives 9% (n = 1,700); AID 1741;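 active means fluorescence change differing from the plate's solvent-only control wells at 99.7% confidence in both duplicates, whether higher or lower; inconclusive means differs from solvent controls in only one of two duplicates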
M1 antag conf = confirmation of rat M1 muscarinic receptor antagonists; calcium response (max-min fluorescence) at 10 µM; CHO-M1 cells, Fluo-4 calcium, ACh EC80 antagonism; active compounds read low; AID 677; shares compounds with M1 antagonist; actives 43% (n = 1,700);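 active means calcium response below the same-plate mean of wells given acetylcholine alone at its 80%-effect dose, minus 3 SD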;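 further: raw fluorescence intensity difference in arbitrary instrument units and not normalized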
mGluR4 antag = mGluR4 (human) activity, M1 antagonist secondary assay | shares compounds with M1 antagonist | CHO-mGluR4 calcium flux, Fluo-4 fluorescence, glutamate EC80; active compounds read low | fluorescence response (max-min) at 10 µM | actives 0.9% (n = 1,700) | AID 678;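 active means fluorescence response below the plate's average for near-maximal glutamate wells, less 3 SD of those wells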;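 further: raw unnormalized fluorescence span taken in the window right after glutamate addition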
Starred values were filed as active, the others as inactive; ? = inconclusive; nt = not tested or not shown. An excerpt weighted towards active compounds, which were near 7.1% of everything screened.

SMILES | Cav32 inh | PTK2B oligo ant | M1 ag | M1 antagonist | M1 antag conf | mGluR4 antag | others
Cc1ccc(CC2C(=O)N(c3ncccn3)C(=O)C2C)cc1 (centres undefined) | -0.32 | nt | -3.7* | -7* | 610 | 254 | M1 agonist conf=-27;M4 ag counter=-34
Cc1nc(-c2ccccn2)sc1C(=O)Nc1ccc(Cl)c(Cl)c1 | -1.2 | -0.53 | nt | nt | nt | nt
Cc1ccc(N2CC(c3nc4ccccc4n3C)CC2=O)cc1C (centres undefined) | 2 | nt | 0.11 | -4.1* | 447* | 234
COC(=O)c1cc(NC(=O)Cc2ccc(OC)cc2)cc(C(=O)OC)c1 | 0.069 | -1.9 | nt | nt | nt | nt
COc1cccc(C(=O)N(CN2CCCC2=O)c2cccc(Cl)c2)c1 | 1.9 | 0.01 | 1.1 | 1.1 | nt | nt
N#CC1=C(SCc2ccccc2)NC(=O)CC1c1ccco1 (centres undefined) | -0.058 | 0.44 | 4.3* | -0.46 | nt | nt | M1 agonist conf=-8.3;M4 ag counter=?
CN(C)c1ccc(C2NCC(CCl)O2)cc1 (centres undefined) | 0.024 | 0.77 | nt | nt | nt | nt
CCN(CCCNC(=O)CCn1c(=O)[nH]c2ccccc2c1=O)c1ccccc1 | -3.2 | 1.6 | -0.41 | 0.93 | nt | nt
Cc1ccc(-c2nnc(SCc3nc4ccccc4[nH]3)n2Cc2ccco2)cc1 | nt | -0.92 | nt | nt | nt | nt
CS(=O)(=O)N(CC(=O)O)c1ccc2c(c1)OCO2 | nt | 1.5 | -0.035 | -4.1* | 655 | 254
COc1ccc(-n2c(SCC(=O)Nc3nccs3)nnc2-c2ccoc2C)cc1 | -1.5 | 1.9 | nt | nt | nt | nt
Cc1ccc(-c2nc(SCC(=O)N(C)C3CCS(=O)(=O)C3)[nH]c2-c2ccc(C)cc2)cc1 (centres undefined) | -0.36 | -0.02 | nt | nt | nt | nt
CCOC(=O)c1sc2ncnc(NCC(c3cccs3)N(C)C)c2c1C (centres undefined) | 0.27 | -1.1 | -0.23 | -3.4* | 496* | 188
O=C(COC(=O)C12CC3CC(CC(O)(C3)C1)C2)NC(=O)NCc1ccco1 | 1.1 | 0.15 | -0.35 | -17* | 571* | 172
Cc1cc(C(=O)N2CCN(C(c3ccccc3)c3ccccc3)CC2)no1 | -0.95 | -0.65 | 0.14 | -3* | 301* | 198
CCOc1ccc(C(=O)CCN2CCCCCC2)cc1 | 2.4 | -0.15 | 2.3 | -2.5* | 444 | 196
CC(=O)Oc1ccc(-c2cc3c(OC(C)=O)cc(OC(C)=O)cc3oc2=O)cc1 | -2 | nt | nt | nt | nt | nt
Cc1ccc(/C=[N+](/[O-])C2SC(=S)N(C)C2(C)C)cc1 (centres undefined) | 0.39 | 0.25 | nt | nt | nt | nt
Cc1ccc(NC(=S)NCCC(c2ccccc2)c2ccccc2)c(C)c1 | -3.2 | -1.3 | nt | nt | nt | nt
O=C(CN1C(=O)NC2NC(=O)NC21)NC1CCCCC1 (centres undefined) | nt | nt | 0.47 | 0.58 | nt | nt
COCCCNCCOc1cc(C(C)C)ccc1C | 0.38 | 0.07 | -0.14 | -2.3* | 554 | 237
COc1ccc(C2C(C(=O)c3sc(C)nc3C)=C(O)C(=O)N2CCN(C)C)cc1 (centres undefined) | 0.94 | -0.54 | -0.071 | -11* | 663 | 242
Cc1ccc(N(CC(=O)NCc2ccco2)S(=O)(=O)c2ccccc2)cc1 | 1.2 | -1.2 | 1.5 | -0.32 | nt | nt
Cc1ccc(C(CC(=O)N2CCCC2)c2ccccc2)c(O)c1C (centres undefined) | nt | 0.53 | 0.73 | 0.62 | nt | nt
N=c1c2c3c(sc2nc2n1CCCCC2)CCCCC3 | 0.38 | 0.06 | -3.3* | -19* | 15* | 281 | M1 agonist conf=-24*;M4 ag counter=-37
SMILES | Cav32 inh | PTK2B oligo ant | M1 ag | M1 antagonist | M1 antag conf | mGluR4 antag | others
CC(C)Oc1cccc(C(=O)Nc2ccccc2N2CCOCC2)c1 | -1.9 | -0.72 | 0.015 | -0.041 | nt | nt
COc1cccc(NC(=O)c2cccs2)c1 | -0.33 | -0.07 | 2.4* | -0.13 | nt | nt | M1 agonist conf=?;M4 ag counter=?
Cc1ccc(NC(=O)NCCCc2ccccc2)cc1 | -1 | -0.77 | nt | nt | nt | nt
CCCN1CCN(CCCNC(=O)c2cc3c(=O)n(C)c4ccccc4c3n2C)CC1 | 0.79 | nt | -3.1* | -4.3* | 497 | 215 | M1 agonist conf=?;M4 ag counter=-36
CCOc1ccc2c(c1)c1nnc(SCC(=O)N3CCCCC3C)nc1n2C (centres undefined) | 1.2 | 0.25 | -0.33 | -3.2* | 435 | 213
Cc1ccc(NC(=O)N(Cc2cccnc2)Cc2ccco2)cc1C | 2 | 0.01 | nt | nt | nt | nt
CCC(C)n1c(SCc2ccccc2)nc2ccsc2c1=O (centres undefined) | nt | -0.67 | nt | nt | nt | nt
CC(=O)Nc1ccc(S(=O)(=O)Nc2nc3ccccc3nc2N2CCCCCC2)cc1 | -3.3 | -0.54 | nt | nt | nt | nt
Cc1cccn2c(=O)c3cc(C(=O)NC4CCCCC4)c(=N)n(CCN4CCOCC4)c3nc12 | nt | nt | 1.4 | -2.4* | 461 | 199
COC(=O)c1ccc(NC(=O)CCN2CCCCC2)cc1 | 0.029 | 0.07 | 0.071 | -1.3* | 553* | 264
O=C(O)c1cc(-c2cccs2)nc2cc3c(cc12)OCCO3 | 0.0092 | nt | -0.83 | -0.77* | 686 | 220
COc1cccc(NC(=O)CSc2nccn2-c2cccc(OC)c2)c1 | nt | -0.26 | 0.25 | -1.1 | nt | nt
CCn1c(SCC(=O)c2cc(C)n(-c3ccc(C(=O)OC)cc3)c2C)nnc1-c1cccnc1 | 2.2 | -0.02 | 3.9* | -2.1 | nt | nt | M1 agonist conf=-20*;M4 ag counter=?
COc1ccccc1C(=O)Nn1c(C2CCC2)nc2ccccc2c1=O | -2.1 | 0.78 | 0.71 | -3.3* | 519 | 180
CCSC1=C(C#N)C2(CCCCC2)C(C#N)=C(N)N1 | nt | -0.88 | -0.91 | -2.7* | 505 | 212
Cc1ccc2c(c1)NC(=O)C(CC(=O)Nc1ccc(CN3CCC(C)CC3)cc1)O2 (centres undefined) | 0.021 | nt | -0.07 | -9.3* | 14* | 231
COc1ccc(-c2[nH]ncc2/C=C(/C#N)C(=O)NC2CCCCCC2)cc1 | -0.78 | -2 | nt | nt | nt | nt
Cn1nc(-c2ccc(OCC(=O)NCC3CCCO3)cc2)c2ccccc2c1=O (centres undefined) | 0.46 | 2 | 2.4 | -1.1 | nt | nt
CN(C)c1nc2n(c(=S)n1)CCS2 | -0.32 | -0.06 | 0.96 | 0.79 | nt | nt
CCCC(=O)Nc1ccc2oc(-c3cccnc3)nc2c1 | 0.35 | -0.69 | -0.17 | -2.4* | 582 | 229
c1cnc2c(C3NCCc4c3[nH]c3ccccc43)cccc2c1 (centres undefined) | -0.087 | nt | nt | nt | nt | nt
Cc1onc(-c2ccccc2Cl)c1C(=O)Nc1ccc(-n2nncc2-c2ccco2)cc1 | -4.7 | -0.48 | -0.21 | -1.9* | 379* | 208
Clc1ccccc1CN(Cc1ccccc1)C(c1cccs1)c1nnnn1C1CCCC1 (centres undefined) | -0.66 | 0.25 | nt | nt | nt | nt
O=C(O)c1cc(-c2ccco2)nc2ccc(Br)cc12 | 0.75 | -0.12 | -2.5* | -17* | 659 | 231 | M1 agonist conf=-2.5;M4 ag counter=5.1

Assay outcomes deposited in PubChem BioAssay by several laboratories.
